This is an account of results in PubChem BioAssay (NCATS).

For experiment [1], the target named is DNA dC->dU-editing enzyme APOBEC-3G (Homo sapiens) (UniProt Q9HC16). Description: qHTS for inhibitors of Vif-A3G interactions: Validation (AID 588379; active means well fitted inhibition curve with a large enough effect; further: 0% is about no effect). Put shortly:
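HeLa cells stably expressing Vif and A3G-eYFP, 700 cells/well, incubated overnight at 37 deg C, then exposed to compound overnight at 37 deg C. Inhibition of Vif-mediated degradation read as increased yellow fluorescence (Ex 488/Em 500-530) by laser-scanning cytometry.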
Background: qHTS replaces the single test concentration by a dilution series.

The target of experiment [2] is Estrogen receptor (Homo sapiens) (UniProt P03372). Put plainly: qHTS assay for small molecule agonists of estrogen receptor alpha signaling (AID 588514).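 Further: 0% = vehicle only and 100% = reference agonist; nearly all actives have a fitted effect of over 70% in size.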 Put shortly:
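Reporter-gene assay. […] controls beta-lactamase in HEK 293 GripTite cells; after 18 hrs with compound, CCF4 substrate is added for 2 hrs and fluorescence is read.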

For experiment [3], the target named is Peroxisome proliferator-activated receptor gamma (Homo sapiens) (UniProt P37231). Description: qHTS assay for small molecule agonists of peroxisome proliferator-activated receptor gamma signaling (AID 588536; active means well fitted curve in the direction sought with a large enough effect in the signal ratio, with a control signal flat, not every such curve was filed as active; the % refers to the signal ratio;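 further: 0% = DMSO basal wells and 100% = rosiglitazone at 2 µM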). Put shortly: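 GeneBLAzer PPAR-gamma-UAS-bla HEK293 cells in 1% charcoal/dextran-treated FBS medium were treated 16 h at 37 C with compounds. Beta-lactamase activity was read by CCF4 ratio (460/530 nm). Response was normalized to 2 uM rosiglitazone (100%) and DMSO, then Hill-fitted for EC50 and efficacy.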
Peroxisome proliferator-activated receptor gamma (Homo sapiens), sequence (P37231 whole entry, looked up): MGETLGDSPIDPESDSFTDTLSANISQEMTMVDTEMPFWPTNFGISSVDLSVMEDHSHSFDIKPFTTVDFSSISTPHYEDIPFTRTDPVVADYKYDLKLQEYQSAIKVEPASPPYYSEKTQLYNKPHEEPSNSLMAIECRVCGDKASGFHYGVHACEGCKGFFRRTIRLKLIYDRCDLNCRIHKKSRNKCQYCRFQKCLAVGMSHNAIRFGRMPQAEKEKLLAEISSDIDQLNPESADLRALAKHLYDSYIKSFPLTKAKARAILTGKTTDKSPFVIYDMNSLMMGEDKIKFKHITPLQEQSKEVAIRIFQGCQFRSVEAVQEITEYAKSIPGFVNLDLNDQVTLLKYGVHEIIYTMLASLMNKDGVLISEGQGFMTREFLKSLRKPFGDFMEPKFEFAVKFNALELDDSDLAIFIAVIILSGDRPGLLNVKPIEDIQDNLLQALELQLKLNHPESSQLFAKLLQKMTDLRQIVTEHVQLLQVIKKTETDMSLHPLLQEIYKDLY

Experiment [4] deals with Bile acid receptor (Homo sapiens) (UniProt Q96RI1). Description: qHTS assay for small molecule antagonists of farnesoid X receptor signaling (AID 588526). Further: on the % scale 0 is the no-effect control and ±100 the full control effect. In a few lines: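 Antagonist mode: titrated compounds tested against chenodeoxycholic acid stimulation (normalized to 50 uM CDCA and DMSO) in GeneBLAzer HEK293T cells for 16 h. Beta-lactamase read by CCF4 fluorescence; IC50 from Hill fits.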
Bile acid receptor (Homo sapiens), sequence (Q96RI1 whole entry, looked up): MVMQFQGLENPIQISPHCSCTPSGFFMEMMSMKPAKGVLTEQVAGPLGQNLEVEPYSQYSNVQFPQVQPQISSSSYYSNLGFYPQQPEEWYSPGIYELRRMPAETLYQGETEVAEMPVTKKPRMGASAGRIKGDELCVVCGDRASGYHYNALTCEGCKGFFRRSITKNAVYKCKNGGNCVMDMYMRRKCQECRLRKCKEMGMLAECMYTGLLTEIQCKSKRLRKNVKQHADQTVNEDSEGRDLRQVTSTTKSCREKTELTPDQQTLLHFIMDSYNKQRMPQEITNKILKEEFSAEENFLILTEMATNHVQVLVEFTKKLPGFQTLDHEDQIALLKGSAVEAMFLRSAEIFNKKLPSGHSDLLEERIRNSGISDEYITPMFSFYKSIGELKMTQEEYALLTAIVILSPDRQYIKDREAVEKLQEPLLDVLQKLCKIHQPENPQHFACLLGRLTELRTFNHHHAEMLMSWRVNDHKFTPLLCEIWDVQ

In experiment [5] the target is Glucocorticoid receptor (Homo sapiens) (UniProt P04150). Put plainly: qHTS assay for small molecule antagonists of glucocorticoid receptor signaling (AID 588533; active means well fitted inhibition curve with a large enough effect in the signal ratio, with a control signal flat, not every such curve was filed as active; the % refers to the signal ratio;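 further: cells stimulated with 2 nM dexamethasone as agonist; on the % scale 0 is the no-effect control and ±100 the full control effect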). Put shortly: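 Antagonist-mode qHTS: compound titrations added to GRE-bla HeLa cells, then dexamethasone 2 nM final; 18 h, 37 C. CCF4 FRET fluorescence normalized to dexamethasone and DMSO; IC50 from Hill fit.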
Glucocorticoid receptor (Homo sapiens), sequence (P04150 whole entry, looked up): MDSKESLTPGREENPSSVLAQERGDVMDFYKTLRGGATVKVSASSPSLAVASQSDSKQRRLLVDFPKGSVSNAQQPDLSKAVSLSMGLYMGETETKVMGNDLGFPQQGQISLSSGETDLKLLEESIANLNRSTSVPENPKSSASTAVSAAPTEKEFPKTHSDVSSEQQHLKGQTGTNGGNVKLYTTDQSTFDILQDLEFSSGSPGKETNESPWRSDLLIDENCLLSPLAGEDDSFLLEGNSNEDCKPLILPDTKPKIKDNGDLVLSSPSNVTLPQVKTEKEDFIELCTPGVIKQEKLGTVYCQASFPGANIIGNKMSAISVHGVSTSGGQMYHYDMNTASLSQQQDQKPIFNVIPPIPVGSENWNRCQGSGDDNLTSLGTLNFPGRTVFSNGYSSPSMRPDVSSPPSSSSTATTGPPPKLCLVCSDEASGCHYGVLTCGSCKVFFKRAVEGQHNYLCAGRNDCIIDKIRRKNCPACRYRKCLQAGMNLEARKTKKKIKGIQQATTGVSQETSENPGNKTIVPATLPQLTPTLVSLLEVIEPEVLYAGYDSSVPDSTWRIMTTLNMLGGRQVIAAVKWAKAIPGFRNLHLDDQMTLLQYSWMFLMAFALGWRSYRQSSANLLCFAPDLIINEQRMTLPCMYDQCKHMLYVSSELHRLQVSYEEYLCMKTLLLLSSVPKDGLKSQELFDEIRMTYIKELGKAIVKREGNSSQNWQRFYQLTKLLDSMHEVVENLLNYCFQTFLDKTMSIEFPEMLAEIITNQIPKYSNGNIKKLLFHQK

The nature of experiment [6]: qHTS assay for small molecule antagonists of peroxisome proliferator-activated receptor delta signaling (AID 588535; active means well fitted inhibition curve with a large enough effect in the signal ratio, with a control signal flat, not every such curve was filed as active; the % refers to the signal ratio;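 on max response: cells co-treated with a PPAR-delta agonist as stimulator during compound exposure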). As to conditions: HEK293T PPARd-UAS-bla, beta-lactamase FRET ratio, 18 h; 460 nm channel. Put shortly: (§1)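 Cells were seeded at 4000 per well in assay medium containing 2% charcoal/dextran FBS and held 5 hrs at 37 C. Compounds were then added for 18 hrs. CCF4 substrate was applied for 2 hrs at room temperature before fluorescence reading.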

The target in experiment [7] is Peroxisome proliferator-activated receptor delta (Homo sapiens) (UniProt Q03181). The experiment is described as above. In a few lines: as §1
Peroxisome proliferator-activated receptor delta (Homo sapiens), sequence (Q03181 whole entry, looked up): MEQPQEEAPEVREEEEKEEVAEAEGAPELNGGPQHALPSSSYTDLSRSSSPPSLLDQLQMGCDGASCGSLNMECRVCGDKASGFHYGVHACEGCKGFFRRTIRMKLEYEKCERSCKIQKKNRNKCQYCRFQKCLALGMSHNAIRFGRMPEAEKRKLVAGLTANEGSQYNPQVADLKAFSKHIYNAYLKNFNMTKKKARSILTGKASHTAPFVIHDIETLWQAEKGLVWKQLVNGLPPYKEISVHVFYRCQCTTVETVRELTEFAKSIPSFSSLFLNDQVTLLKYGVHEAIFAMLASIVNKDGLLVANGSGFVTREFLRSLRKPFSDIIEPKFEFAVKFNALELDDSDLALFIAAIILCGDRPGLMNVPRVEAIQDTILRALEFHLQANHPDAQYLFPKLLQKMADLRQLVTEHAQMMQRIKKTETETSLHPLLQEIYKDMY
The target of experiment [8] is Estrogen receptor (Homo sapiens) (UniProt P03372). Put plainly: qHTS assay for small molecule antagonists of estrogen receptor alpha signaling (AID 588513; active means well fitted curve in the direction sought with a large enough effect in the signal ratio, with a control signal flat, not every such curve was filed as active; the % refers to the signal ratio; further: on the % scale 0 is the no-effect control and ±100 the full control effect). In a few lines:
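ER-alpha-UAS-bla GripTite HEK 293 cells in 2% charcoal/dextran-treated FBS medium; compounds titrated (1:2, duplicate), then stimulated with 0.5 nM 17-beta-estradiol for 18 h at 37C. CCF4 beta-lactamase fluorescence; Hill-fit IC50 and efficacy.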

For experiment [9], the target named is Androgen receptor (Homo sapiens) (UniProt P10275). Put plainly: qHTS assay for small molecule agonists of androgen receptor signaling (AID 588515; active means well fitted curve in the direction sought with a large enough effect in the signal ratio, with a control signal flat; the % refers to the signal ratio; further: on the % scale 0 is the no-effect control and ±100 the full control effect). As to conditions: AR-UAS-bla HEK293, beta-lactamase ratio, agonist 16 h; stronger effect = higher value. In a few lines: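 EC50 and efficacy came from Hill fits of titrations (up to 92 uM) normalized to 30 nM R1881 as 100% and DMSO as 0%. Compound exposure was 16 h at 37 C on AR-UAS-bla HEK293 cells, with a 405/460/530 nm CCF4 fluorescence read.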
Androgen receptor (Homo sapiens), sequence (P10275 whole entry, looked up): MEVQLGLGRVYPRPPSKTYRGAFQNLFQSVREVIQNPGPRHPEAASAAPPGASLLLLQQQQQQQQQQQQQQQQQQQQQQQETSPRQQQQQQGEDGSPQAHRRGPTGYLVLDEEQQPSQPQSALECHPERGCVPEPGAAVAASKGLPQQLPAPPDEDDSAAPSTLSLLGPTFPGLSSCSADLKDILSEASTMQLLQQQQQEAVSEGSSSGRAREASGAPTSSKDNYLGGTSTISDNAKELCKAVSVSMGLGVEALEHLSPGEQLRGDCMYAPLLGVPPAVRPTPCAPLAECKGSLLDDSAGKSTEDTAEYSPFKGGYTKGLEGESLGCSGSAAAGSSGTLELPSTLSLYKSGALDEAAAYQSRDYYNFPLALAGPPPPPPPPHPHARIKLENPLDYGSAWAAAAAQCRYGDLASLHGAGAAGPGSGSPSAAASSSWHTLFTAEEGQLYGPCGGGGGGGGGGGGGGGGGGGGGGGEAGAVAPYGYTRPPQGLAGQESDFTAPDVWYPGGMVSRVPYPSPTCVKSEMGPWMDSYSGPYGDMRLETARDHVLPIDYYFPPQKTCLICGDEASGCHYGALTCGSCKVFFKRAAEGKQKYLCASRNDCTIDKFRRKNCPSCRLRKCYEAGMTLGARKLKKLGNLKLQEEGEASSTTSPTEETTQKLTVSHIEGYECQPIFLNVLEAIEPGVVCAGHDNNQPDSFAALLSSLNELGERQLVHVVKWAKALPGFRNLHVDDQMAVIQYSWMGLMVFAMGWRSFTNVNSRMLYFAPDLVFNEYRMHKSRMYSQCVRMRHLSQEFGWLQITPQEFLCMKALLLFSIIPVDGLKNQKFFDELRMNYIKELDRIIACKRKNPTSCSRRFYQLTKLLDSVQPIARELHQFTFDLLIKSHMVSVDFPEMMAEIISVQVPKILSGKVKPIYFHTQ

The target is the same in experiment [10]. Put plainly: qHTS assay for small molecule antagonists of androgen receptor signaling (AID 588516; active means well fitted curve in the direction sought with a large enough effect in the signal ratio, with a control signal flat, not every such curve was filed as active; the % refers to the signal ratio; further: on the % scale 0 is the no-effect control and ±100 the full control effect). Put shortly:
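AR-UAS-bla GripTite HEK 293 cells (2000/well) treated with compound titrations plus 10 nM R1881 for 16 h at 37C. Beta-lactamase read by CCF4 FRET (460/530 nm); IC50 from Hill fits, normalized to R1881 and DMSO control wells.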

Each structure is given as a SMILES string. Several values for one entry are separate records, joined by “and”; a condition that tells them apart may be missing. Equal values may be shown once. Records with an inconclusive call do not appear. Activity calls are given as the source filed them. Unless noted, the call rests on the fitted dose curve. Peptide text beside a SMILES is read from it.

Estrogen receptor (Homo sapiens), sequence (P03372 whole entry, looked up): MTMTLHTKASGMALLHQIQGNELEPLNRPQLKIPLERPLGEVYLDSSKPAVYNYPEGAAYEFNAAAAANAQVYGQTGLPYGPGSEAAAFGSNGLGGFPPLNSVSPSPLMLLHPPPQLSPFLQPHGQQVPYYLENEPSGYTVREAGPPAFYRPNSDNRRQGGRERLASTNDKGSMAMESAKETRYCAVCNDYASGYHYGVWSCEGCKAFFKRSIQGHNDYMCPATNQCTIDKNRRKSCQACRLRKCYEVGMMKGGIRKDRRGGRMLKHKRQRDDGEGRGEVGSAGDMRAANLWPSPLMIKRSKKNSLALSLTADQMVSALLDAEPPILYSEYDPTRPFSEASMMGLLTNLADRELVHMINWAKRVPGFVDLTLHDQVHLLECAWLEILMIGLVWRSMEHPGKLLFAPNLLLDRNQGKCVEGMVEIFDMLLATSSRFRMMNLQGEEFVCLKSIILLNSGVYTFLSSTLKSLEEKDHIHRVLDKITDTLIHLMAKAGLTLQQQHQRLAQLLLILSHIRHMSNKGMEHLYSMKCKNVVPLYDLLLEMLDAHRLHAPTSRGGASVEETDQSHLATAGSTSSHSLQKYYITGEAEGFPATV
DNA dC->dU-editing enzyme APOBEC-3G (Homo sapiens), sequence (Q9HC16 whole entry, looked up): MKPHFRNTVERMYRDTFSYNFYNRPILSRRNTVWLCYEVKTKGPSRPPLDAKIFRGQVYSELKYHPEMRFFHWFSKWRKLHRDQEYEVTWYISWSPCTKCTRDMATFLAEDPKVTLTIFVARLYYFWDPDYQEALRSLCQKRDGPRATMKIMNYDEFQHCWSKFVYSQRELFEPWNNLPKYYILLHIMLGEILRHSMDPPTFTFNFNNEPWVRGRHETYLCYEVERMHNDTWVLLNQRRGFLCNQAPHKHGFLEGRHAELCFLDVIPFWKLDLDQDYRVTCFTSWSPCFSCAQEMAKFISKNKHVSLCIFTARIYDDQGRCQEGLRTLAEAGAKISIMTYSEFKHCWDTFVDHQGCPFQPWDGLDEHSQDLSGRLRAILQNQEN

For `CCN(CC)CCOc1ccc(Cc2ccccc2)cc1`, the call in experiment [1] was inactive.

As to `O=C1NC(=O)C(c2ccccc2[N+](=O)[O-])=C1Nc1ccc(O)c(Cl)c1`, in experiment [1], the compound was classed as inactive.

`CNC[C@H](O)c1ccc(O)c(O)c1`: the compound was classed as inactive in experiment [1], in experiment [2] and in experiment [3].

Turning to `O=C(NCCO[N+](=O)[O-])c1cccnc1`, the compound was called inactive in experiment [1].

As to `OC(CN1CCN(c2cccc(Cl)c2)CC1)C(c1ccccc1)c1ccccc1` (stereo unspecified), in experiment [1], the compound was classed as inactive.

On to `O=C1c2c(O)cc(O)cc2OC(c2ccc(O)c(O)c2)C1O` (stereo unspecified), for which the outcome in experiment [1] was inactive.

Turning to `O=c1cc(N2CCOCC2)oc2c(-c3ccccc3)cccc12`, in [1], the result was inactive.

Consider `Cc1cccc(C#Cc2ccccc2)n1`, for which, in [1], the compound was called inactive.

With `O=c1c(O)c(-c2cc(O)c(O)c(O)c2)oc2cc(O)cc(O)c12`, in [1], the compound was called inactive.

`O=c1c(O)c(-c2ccc(O)cc2O)oc2cc(O)cc(O)c12`: the compound was classed as inactive in experiment [1], in experiment [4], in [5] and in experiment [3].

With `NCCCCNCCCN`, the outcome in experiment [1] was inactive.

In the case of `COc1c2occc2cc2ccc(=O)oc12`, the compound was classed as inactive in experiment [1], in [4], in [5] and in experiment [7]. For the same compound, the max response in [6] is 59.3%.

For `NS(=O)(=O)c1cc(C(=O)O)c(NCc2ccco2)cc1Cl`, the outcome in experiment [8], in [2], in experiment [7] and in [3] was inactive. For the same compound, the max response in experiment [6] is -4.16% and 9.44%.

With `CCc1nc(N)nc(N)c1-c1ccc(Cl)cc1`, the compound was called inactive in [8], in experiment [2], in experiment [5] and in [7]. Further, the max response in experiment [6] was -4.91%.

For `Nc1ccc(S(N)(=O)=O)cc1`, the outcome in experiment [5] was inactive.

As to `O=C(CCc1ccc(O)cc1)c1c(O)cc(O)cc1O`, the call in [1] was inactive.

Regarding `CC(C)c1ccc2c(c1)c(SC(C)(C)C)c(CC(C)(C)C(=O)O)n2Cc1ccc(Cl)cc1`, the outcome in [1] was inactive.

Take `Nc1nc(Cl)nc2c1ncn2[C@H]1C[C@H](O)[C@@H](CO)O1`: the outcome in [4] and in experiment [5] was inactive.

As to `COC(=O)[C@H](Cc1ccccc1)NC(=O)[C@@H](N)CC(=O)O` (H-Asp-Phe-OMe), the compound was classed as inactive in experiment [8], in experiment [2], in experiment [4], in experiment [5], in experiment [7] and in [3]. The max response in experiment [6] was -1.9% and 6.72%.

As for `COc1cc(OC)c(C(=O)CCCN2CCCC2)c(OC)c1`, in experiment [9], the activation is 8.09% (inactive). In addition, the result in [10], in experiment [5], in experiment [7] and in experiment [3] was inactive. For the same compound, the max response in [6] turned out to be 15.9%.

Regarding `N[C@@H](Cc1cc(I)c(Oc2cc(I)c(O)c(I)c2)c(I)c1)C(=O)O`, in experiment [3], the result was inactive.

`COC(=O)C1=C(C)NC(C)=C(C(=O)OC(C)C)C1c1cccc2nonc12` (stereo unspecified): in [1], the outcome was inactive.

As for `O=C1c2ccccc2-c2n[nH]c3cccc1c23`, the outcome in experiment [1] was inactive.

As for `CCCc1cc(=O)[nH]c(=S)[nH]1`, the compound was called inactive in experiment [8], in experiment [2], in experiment [7] and in [3]. For the same compound, the max response in [6] is 15.2% and -59%.

`CCCCC(CC)COC(=O)C(C#N)=C(c1ccccc1)c1ccccc1` (stereo unspecified): the max response in experiment [6] was -3.97%. Besides, the call in experiment [7] was inactive.

In the case of `CN(C)c1ccc2nc3ccc(=[N+](C)C)cc-3sc2c1`, the compound was called inactive in experiment [2], in experiment [5] and in experiment [3].

Consider `CC(=O)Nc1ccc(O)cc1`, for which the outcome in experiment [1] was inactive.

Consider `CS(=O)(=O)OCCCCOS(C)(=O)=O`, for which the result in experiment [8], in experiment [2], in experiment [7] and in [3] was inactive. In addition, in experiment [6], the max response is -16.8% and 23.8% and -11.6%.

With `CC(=O)N1CCN(c2ccc(OC[C@H]3CO[C@](Cn4ccnc4)(c4ccc(Cl)cc4Cl)O3)cc2)CC1`, the result in experiment [1], in [2] and in experiment [5] was inactive.

With `CCN(CC)C(=S)SSC(=S)N(CC)CC`, the compound was classed as inactive in [8], in experiment [2], in [10], in experiment [5] and in experiment [3]. In addition, the activation in experiment [9] is 6.34% (inactive).

In the case of `c1ccc2[nH]c(-c3cscn3)nc2c1`, the compound was called inactive in experiment [8], in experiment [2], in experiment [4], in [5], in [7] and in experiment [3]. Also, the activation in [9] is 7.31% (inactive) and -15.4% (inactive). In addition, the max response in experiment [6] was -13.4%.

Take `CCOC(=O)C1=C(O)C(=O)N(Cc2ccccc2)C1`: the compound was called inactive in experiment [1].

As to `CC1(C)NC(=O)N(c2ccc([N+](=O)[O-])c(C(F)(F)F)c2)C1=O`, the compound was called inactive in experiment [1], in experiment [4] and in experiment [3].

As for `Cc1ccc(C)c(OCCCC(C)(C)C(=O)O)c1`, the result in [8], in experiment [2], in experiment [10], in experiment [4] and in experiment [7] was inactive. In [9], the activation was 4.9% (inactive) and 2.29% (inactive). In experiment [6], the max response is 34%.
